From PubChem BioAssay
A number with no mark means an inactive call. A call without a number means that no potency is given here. For some assays here: Potency and affinity values are given separately. Active and inactive are the calls of the source. Unless noted, no rule for the calls is given here.

Assays:
[1] = antimalarial activity against Dd2 strain (AID 2302;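 active = growth inhibition above 50% at the single 2 µM test dose, taken to imply half-maximal potency below 2 µM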); settings: P. falciparum Dd2 in RBCs, LDH growth readout, 72 h; at 2 µM; active compounds read high
[2] = human hepatoma cell viability loss – ATP luminescence, cytotoxicity control for P. falciparum antimalarial project, primary screen (AID 2303;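 active = inhibition above 50%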); settings: HepG2 viability, 24-48 h, at 10 µM, active compounds read high
[3] = target: L-lactate dehydrogenase (Plasmodium falciparum (isolate CDC / Honduras)) (UniProt Q27743); test: PfLDH activity inhibition – cell lysate, 3D7 strain, counter-screen for P. falciparum growth inhibition project (AID 2304); settings: P. falciparum 3D7 crude extract, LDH APAD/NBT absorbance; at 2 µM; active compounds read high
[4] = inhibition of 3D7 malaria parasite growth – strain 3D7 (AID 2306); settings: P. falciparum 3D7 erythrocytic growth, LDH absorbance, 72 h; at 2 µM; active compounds read high
[5] = target: Calcium-dependent protein kinase 1 (Plasmodium falciparum (isolate 3D7)) (UniProt P62344); test: PfCDPK1 kinase inhibitors, biochemical, TCAMS library (AID 1159585; cut-off not given, nearly all actives have IC50 up to about 0.98 µM;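 also: inhibitors leave more ATP so luminescence rises with inhibition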); settings: recombinant PfCDPK1, Kinase-Glo ATP depletion luminescence
[6] = target: Plasmodium falciparum protein kinase 6 (PK6, PF3D7_1337100) (UniProt Q8IDW1); test: PfPK6 kinase inhibitors, biochemical, TCAMS library (AID 1159586); settings: recombinant PfPK6, Kinase-Glo ATP depletion luminescence
[7] = target: Protein kinase 7 (PK7), Plasmodium falciparum 3D7 (PF3D7_0213400) (UniProt Q7YTF7); test: inhibition of Plasmodium PK7 catalytic activity – biochemical, TCAMS antimalarial set, Kinase-Glo luminescence (AID 1159587); settings: recombinant PfPK7, Kinase-Glo ATP depletion luminescence
[8] = target: Calcium-dependent protein kinase 4 (Plasmodium falciparum (isolate 3D7)) (UniProt Q8IBS5); test: PfCDPK4 kinase inhibitors, biochemical, TCAMS library (AID 1159588; cut-off not given, nearly all actives have IC50 up to about 0.91 µM); settings: recombinant PfCDPK4, Kinase-Glo ATP depletion luminescence
Sequence of Calcium-dependent protein kinase 4 (Plasmodium falciparum (isolate 3D7)) (Q8IBS5 whole entry, looked up): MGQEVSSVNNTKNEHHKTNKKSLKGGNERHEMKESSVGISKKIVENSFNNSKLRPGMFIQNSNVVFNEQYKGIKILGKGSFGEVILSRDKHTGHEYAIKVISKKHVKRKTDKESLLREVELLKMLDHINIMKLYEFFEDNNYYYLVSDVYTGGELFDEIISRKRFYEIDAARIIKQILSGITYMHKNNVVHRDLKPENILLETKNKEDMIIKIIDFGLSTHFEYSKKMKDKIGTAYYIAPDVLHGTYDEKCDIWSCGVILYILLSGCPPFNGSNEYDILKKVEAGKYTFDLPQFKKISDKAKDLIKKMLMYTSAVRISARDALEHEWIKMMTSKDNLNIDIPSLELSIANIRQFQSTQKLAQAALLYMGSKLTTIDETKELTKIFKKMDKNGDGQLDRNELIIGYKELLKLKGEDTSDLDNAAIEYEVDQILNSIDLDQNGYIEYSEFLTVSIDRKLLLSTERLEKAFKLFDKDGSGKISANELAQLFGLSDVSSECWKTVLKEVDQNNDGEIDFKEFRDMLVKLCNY

Sequence of L-lactate dehydrogenase (Plasmodium falciparum (isolate CDC / Honduras)) (Q27743 whole entry, looked up): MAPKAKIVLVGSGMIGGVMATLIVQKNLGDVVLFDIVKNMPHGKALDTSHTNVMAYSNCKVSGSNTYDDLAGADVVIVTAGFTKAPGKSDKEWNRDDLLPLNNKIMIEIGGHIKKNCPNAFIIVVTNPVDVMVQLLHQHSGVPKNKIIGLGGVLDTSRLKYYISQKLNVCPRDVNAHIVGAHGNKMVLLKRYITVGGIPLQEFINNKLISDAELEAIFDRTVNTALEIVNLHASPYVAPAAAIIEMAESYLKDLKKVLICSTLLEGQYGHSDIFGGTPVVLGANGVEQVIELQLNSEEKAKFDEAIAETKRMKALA
Sequence of Calcium-dependent protein kinase 1 (Plasmodium falciparum (isolate 3D7)) (P62344 whole entry, looked up): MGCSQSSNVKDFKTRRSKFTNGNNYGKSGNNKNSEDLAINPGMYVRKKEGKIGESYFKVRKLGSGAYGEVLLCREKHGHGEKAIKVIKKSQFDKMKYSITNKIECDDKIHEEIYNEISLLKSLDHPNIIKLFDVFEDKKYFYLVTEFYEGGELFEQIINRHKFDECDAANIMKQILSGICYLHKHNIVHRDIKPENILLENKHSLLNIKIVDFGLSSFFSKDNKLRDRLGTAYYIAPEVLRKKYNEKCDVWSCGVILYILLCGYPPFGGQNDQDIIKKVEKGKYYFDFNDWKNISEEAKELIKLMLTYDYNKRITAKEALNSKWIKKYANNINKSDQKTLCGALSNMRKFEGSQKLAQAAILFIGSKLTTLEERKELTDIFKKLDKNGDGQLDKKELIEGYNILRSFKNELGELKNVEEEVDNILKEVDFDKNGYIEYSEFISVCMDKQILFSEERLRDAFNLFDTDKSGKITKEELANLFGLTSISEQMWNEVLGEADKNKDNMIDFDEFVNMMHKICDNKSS
Sequence of Protein kinase 7 (PK7), Plasmodium falciparum 3D7 (PF3D7_0213400) (Q7YTF7 1-343): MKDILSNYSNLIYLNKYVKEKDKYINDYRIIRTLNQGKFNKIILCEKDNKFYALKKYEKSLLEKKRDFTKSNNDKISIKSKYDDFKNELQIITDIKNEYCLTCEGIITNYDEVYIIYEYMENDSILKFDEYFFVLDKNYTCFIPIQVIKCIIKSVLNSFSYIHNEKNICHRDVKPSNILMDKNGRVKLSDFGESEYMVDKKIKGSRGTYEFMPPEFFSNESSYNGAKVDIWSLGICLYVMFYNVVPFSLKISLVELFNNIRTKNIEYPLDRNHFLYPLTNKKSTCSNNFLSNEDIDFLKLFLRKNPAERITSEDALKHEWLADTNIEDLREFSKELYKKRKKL
Sequence of Plasmodium falciparum protein kinase 6 (PK6, PF3D7_1337100) (Q8IDW1 1-305): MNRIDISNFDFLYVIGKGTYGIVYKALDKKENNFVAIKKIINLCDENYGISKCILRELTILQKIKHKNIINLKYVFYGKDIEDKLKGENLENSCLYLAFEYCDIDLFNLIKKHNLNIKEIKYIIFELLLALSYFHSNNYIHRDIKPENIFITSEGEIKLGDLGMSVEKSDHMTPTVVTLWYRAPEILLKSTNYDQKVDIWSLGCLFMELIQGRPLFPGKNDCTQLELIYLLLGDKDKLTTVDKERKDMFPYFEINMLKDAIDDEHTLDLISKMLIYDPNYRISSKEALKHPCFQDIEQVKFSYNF

SMILES	growth inhibition [1]	inhibition [2]	inhibition [3] [%]	growth inhibition [4]	outcome [5]	outcome [6]	outcome [7]	outcome [8]
CCOC(=O)C1=C(C)N=c2sc(=Cc3cc(Cl)ccc3O)c(=O)n2C1c1ccc(OC)cc1 (stereo not given)	65% (active)	-6%	-3	99% (active)	inactive	inactive	inactive	inactive
CCOc1cc(C(=O)NC2CCN(Cc3ccccc3)CC2)ccc1-c1nc2cc(Cl)c(Cl)cc2[nH]1	99% (active)	24%	2	101% (active)	inactive	inactive	inactive	inactive
CCCn1c(Sc2ccc(C#N)c([N+](=O)[O-])c2)nnc1-c1ccc(N(C)C)cc1	98% (active)	18%	7	97% (active)	inactive	inactive	inactive	inactive
CN(C)CCOc1cc(NC(=O)Nc2ccc3c(c2)CCCC3=O)ccc1I	31%	29%	-5	94% (active)	inactive	inactive	inactive	inactive
CCN(CCCN1CCCCC1)c1cc(C)nc(Nc2ccc(C)c(C)c2)n1	60% (active)	30%	-3	101% (active)	inactive	inactive	inactive	inactive
O=C(NC1CCN(CCN2CCC(c3ccccc3C(F)(F)F)CC2)CC1)c1ccc(-c2ccc(Cl)cc2)cc1	68% (active)	39%	4	101% (active)	inactive	inactive	inactive	inactive
O=C(/C=C/c1ccc(Cl)c(Cl)c1)NCCCCCN1CCCN(C(=S)Nc2ccc(Cl)c(Cl)c2)CC1	-3%	16%	-3	96% (active)	inactive	inactive	inactive	inactive
CCCNS(=O)(=O)c1ccc(NC(=O)C(C)Oc2ccc([N+](=O)[O-])cc2)cc1 (stereo not given)	37%	3%	3	100% (active)	inactive	inactive	inactive	inactive
CCOc1cc(C)ccc1C1CCN(CCN2CCC(CNC(=O)c3ccc(-c4ccc(C(F)(F)F)cc4)cc3)CC2)CC1	89% (active)	53% (active)	-2	98% (active)	inactive	inactive	inactive	inactive
CCCC/C=C(\Cl)c1ccc(O)c2c1C[C@H]1C[C@H]3[C@H](N(C)C)C(=O)C(C(N)=O)=C(O)[C@@]3(O)C(=O)C1=C2O	98% (active)	16%	-4	90% (active)	inactive	inactive	inactive	inactive
CC(C)NCc1ccc(-c2cccc(NC(=O)c3cccc(Cl)c3)c2)cc1	87% (active)	24%	1	100% (active)	inactive	inactive	inactive	inactive
O=C(Nc1ccc2c(c1)OCCO2)c1cc(-c2cccnc2)nc2ccc(Cl)cc12	27%	2%	-1	95% (active)	inactive	inactive	inactive	inactive
COc1cc(NCC(O)CNc2cc(OC)c3ccccc3n2)nc2ccccc12	93% (active)	42%	5	100% (active)	inactive	inactive	inactive	inactive
CCCCCN1CCCC(NS(=O)(=O)c2ccc(C(=O)Nc3cccc(C(F)(F)F)c3)cc2)C1 (stereo not given)	3%	30%	5	97% (active)	inactive	inactive	inactive	inactive
O=C(Nc1cccc(-c2ccc(CN3CCCC3)cc2)c1)c1cccc(F)c1	17%	20%	-6	99% (active)	inactive	inactive	inactive	inactive
O=C(Nc1ccc(Cl)cc1Cl)N[C@H]1CCN(CCCCCNC(=O)[C@@H]2C[C@H]2c2ccc(Cl)c(Cl)c2)C1	0%	37%	2	94% (active)	inactive	inactive	inactive	inactive
Cc1ccc(Nc2nnc(SCC(=O)Nc3ccc(CN4CCCC4)cc3)s2)cc1	-2%	4%	-2	91% (active)	inactive	inactive	inactive	inactive
N#Cc1ccc(-c2nc(CO)c(C(=O)NCCCCN3CCC(c4ccc5c(c4OCC(N)=O)CCCC5)CC3)s2)cc1	-1%	9%	4	92% (active)	inactive	inactive	inactive	inactive
N#Cc1cccc(NC(=O)NC2CCN(CCCCCNC(=O)[C@@H]3C[C@H]3c3ccc(Cl)c(Cl)c3)CC2)c1	-2%	36%	3	102% (active)	inactive	inactive	inactive	inactive
O=C(Nc1ccnc(-c2cccnc2)n1)c1cc(C(F)(F)F)cc(C(F)(F)F)c1	12%	22%	-4	95% (active)	inactive	inactive	inactive	inactive

SMILES	growth inhibition [1]	inhibition [2]	inhibition [3] [%]	growth inhibition [4]	outcome [5]	outcome [6]	outcome [7]	outcome [8]
O=C(CC1NC(=O)c2ccccc21)Nc1ccc(-c2ccc(-c3nc4ccc(C(F)(F)F)cc4[nH]3)cc2)cc1 (stereo not given)	70% (active)	39%	-2	87% (active)	inactive	inactive	inactive	inactive
CN1CCN(c2ccnc3ccc(NC(=O)Nc4cccc5ccccc45)cc23)CC1	96% (active)	-3%	1	101% (active)	inactive	inactive	inactive	inactive
CCCn1c(SCC(=O)Nc2cc(Cl)ccc2Cl)n[nH]c1=O	53% (active)	-5%	-2	88% (active)	inactive	inactive	inactive	inactive
O=C(NC1CCN(CCCc2ccccc2)CC1)c1ccc(-c2cccc(C(F)(F)F)c2)s1	47%	93% (active)	1	95% (active)	inactive	inactive	inactive	inactive
CCN(CC)CCNC(=O)c1ccc(NC(=O)c2ccc(-c3cc(NC(=O)CC4CCCC4)ccc3C)cc2)cc1	95% (active)	12%	-5	99% (active)	inactive	inactive	inactive	inactive
Oc1cccc(Nc2nc(NCC3CCCO3)c3ccccc3n2)c1 (stereo not given)	87% (active)	-9%	-1	100% (active)	inactive	inactive	inactive	inactive
CC1CCCN(S(=O)(=O)c2cc(Br)cc3c2N(C(=O)C2CC2)CC3)C1 (stereo not given)	70% (active)	-14%	-3	83% (active)	inactive	inactive	inactive	inactive
Fc1ccc2[nH]c3c(NCCCN4CCOCC4)ncnc3c2c1	2%	14%	-4	98% (active)	inactive	inactive	inactive	inactive
CC(C)(C)c1nn(-c2ccccc2)c2[nH]c(=O)c(CNCc3ccccc3)cc12	91% (active)	5%	2	90% (active)	inactive	inactive	inactive	inactive
O=C(/C=C/c1ccc(Cl)c(Cl)c1)NCCCCCN1CCC(CCNC(=O)c2snnc2-c2ccccc2)CC1	1%	54% (active)	-2	89% (active)	inactive	inactive	inactive	inactive
CSc1nc2nc(C)c(Cc3cccc(C(F)(F)F)c3)c(C)n2n1	95% (active)	4%	2	98% (active)	inactive	inactive	inactive	inactive
Cc1cc(OCC(=O)Nc2ccc(-c3nc4ccccc4[nH]3)cc2)cc(C)c1Cl	0%	5%	-1	99% (active)	inactive	inactive	inactive	inactive
Cc1ccc(NC(=O)Nc2ccc(Cl)cc2)cc1-c1ccc(C(=O)Nc2ccncc2)cc1	63% (active)	54% (active)	-1	99% (active)	inactive	inactive	inactive	inactive
Cc1cc(N[C@@H](Cc2ccccc2)C(=O)NC2CCCC2)nc(NCCc2ccc(F)cc2)n1	61% (active)	21%	-2	100% (active)	inactive	inactive	inactive	inactive
CCCCc1ccccc1NS(=O)(=O)c1ccc(OC)c(N2CCNCC2)c1	2%	6%	0	91% (active)	inactive	inactive	inactive	inactive
NC1=NC(c2ccccc2)(c2ccccc2)C(=O)N1CC=Cc1ccccc1	70% (active)	23%	-3	98% (active)	inactive	inactive	inactive	inactive
COc1ccc2nccc([C@@H](O)CN3CCC(NCCOc4cccc(C(F)(F)F)c4)CC3)c2c1	74% (active)	16%	3	102% (active)	inactive	inactive	inactive	inactive
COc1ccc(OC(C)CNC(=O)c2cc([N+](=O)[O-])ccc2-c2ccc(OC)cc2)cc1 (stereo not given)	44%	18%	3	92% (active)	inactive	inactive	inactive	inactive
CC(C)(C)c1cc(C(=O)Nc2cccnc2)cc(C(=O)Nc2cccnc2)c1	35%	-12%	-3	95% (active)	inactive	inactive	inactive	inactive
COc1ccc2c(NCCc3ccccc3)cc(-c3ccccc3)nc2c1	1%	13%	2	98% (active)	inactive	inactive	inactive	inactive
